Screens from PubChem BioAssay.
Rows were chosen to be rich in hits. Some 6.8% of all compounds tested hit in one or more screens of this group.
PMK inhibit: blocks S. pneumoniae phosphomevalonate kinase. AID 539. purified PMK, PK/LDH-coupled NADH absorbance 340 nm. 65,000 compounds, 0.49% hits. inhibition, % at 10 µM;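 active means top-ranked compounds by inhibition in the single 10 µM screen, taking a fixed number of the strongest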;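 further: 0% = full reaction with DMSO carrier and 100% = background rate without enzyme reaction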
NADH coupling: blocks coupling enzymes of NAD/NADH assays | coupled PK/LDH NADH assays, four targets | IC50, µM (doses to about 10 µM), without a hit: at the highest dose inhibition | 65,000 compounds, 0.02% hits | AID 774;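 active means single-dose screening hits from any of four coupled enzyme assays that gave an IC50 when retested across doses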;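 further: the DPM-DC format reads NADH fluorescence rather than 340 nm absorbance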
MK inhibit: blocks S. pneumoniae mevalonate kinase; inhibition, % at 10 µM; AID 555; purified MK, PK/LDH-coupled NADH absorbance 340 nm; 65,000 compounds, 0.48% hits;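 active means ranked among the strongest by inhibition in the single 10 µM screen, a fixed top-ranked set picked for dose follow-up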
DPM-DC inhibit: inhibitors of Streptococcus pneumoniae diphosphomevalonate decarboxylase | purified DPM-DC, PK/LDH coupled NADH fluorescence | calls only at 10 µM | 65,000 compounds, 0.49% hits;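 active means the 320 compounds with the highest percent inhibition in the single-dose primary screen, excluding strongly autofluorescent ones, cut at about 32% in these data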;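 further: kinetic rate of NADH fluorescence loss reporting ADP formed by the decarboxylase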
Fluor 339 460: intrinsic fluorescence of library compounds, ex339/em460 – biochemical, MLSMR library, data from DPM-DC assay, artefact control, profiling panel; compound autofluorescence, ex339/em460 nm, NADH buffer; hits give high values; 1 = no-compound wells, NADH background; fluorescence fold increase at 10 µM; 65,000 compounds, 5.5% hits; AID 709;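 active means at 10 µM, mean starting fluorescence two-fold or more over control wells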;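 further: signal is the first read of a kinetic run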
A340 absorber: compounds absorbing at 340 nm | compound absorbance at 340 nm, fold over control | fold change at 10 µM | 65,000 tested, under 10 active | AID 708;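 active means at 10 µM dose, initial 340 nm absorbance at least 2 fold that of control wells; inactive means change under 2 fold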;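 further: initial absorbance extrapolated from kinetic A340 decline of NADH oxidation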
An asterisk follows results filed as active; i = inactive; / = no result given; + = active, no number; [ ] = dose if it differs, or a comment.

SMILES	PMK inhibit	NADH coupling	MK inhibit	DPM-DC inhibit	Fluor 339 460	A340 absorber
COc1cc2c(C#N)c(N3CCN(c4ccccc4OC)CC3)nc(N)c2c(N)n1	0.0	3.0%	12.0	+[fluoresces]	2.38*	1.01
O=C1c2ccccc2NC(c2cnc3ccccc3n2)N1O (centres undefined)	9.0	5.0%	6.0	i	1.51	1.06
CC1CCN(S(=O)(=O)c2ccc(S(=O)(=O)NCC(=O)C(C)(C)C)cc2)CC1	0.0	1.0%	0.0	i	1.04	1.02
CCOC(=O)c1c(C)c(-c2ccccc2)n(CC(=O)N2CCCC2)c1C	1.0	5.0%	9.0	i	1.31	0.99
COc1ccccc1-c1nc(C#N)c(N2CCN(c3ccccc3)CC2)o1	14.0	4.0%	14.0	i	1.73	1.02
Cn1nc(-c2ccc(Cl)cc2)c2cc(C(=O)NC3CC3)sc21	6.0	3.0%	0.0	/	2.12*	1.07
Cc1ccc(S(=O)(=O)c2nc(S(C)(=O)=O)sc2NCC2CCCO2)cc1 (centres undefined)	0.0	4.0%	7.0	/	2.14*	1.08
Cc1cccc(Nc2n[nH]c(=S)s2)c1C	0.0	29.0%	54.0*	+	1.05	1.06
CCOC(=O)C1CCN(S(=O)(=O)c2ccc(C(=O)OC)cc2)CC1	16.0	6.0%	2.0	i	1.04	1.05
CCOC(=O)C(CCc1nnc(N)s1)C(=O)OCC	30.0*	5.0%	3.0	i	1.07	1
COc1ccc(C2C=C(c3ccc(C)cc3)Nc3ncnn32)cc1 (centres undefined)	7.0	5.0%	2.0	/	2.35*	1.05
Cc1onc(-c2ccccc2Cl)c1C(=O)Nc1cccc(-c2nc3ncccn3c2C)c1	12.0	6.0%	0.0	/	5.18*	1.02
CC1(CCc2ccc3c(c2)OCO3)NC(=O)c2ccccc2N1 (centres undefined)	4.0	5.0%	5.0	/	3.76*	1.04
Cc1cc(N2CCN(C(=O)c3ccco3)CC2)n2ncnc2n1	18.0	20.0%	42.0*	i	1.05	1.01
C=CCN(C(=O)CSc1nc2[nH]ncc2c(=O)n1-c1ccccc1OC)c1ccccc1	11.0	4.0%	0.0	i	1.12	1.02
O=C(O)c1cc2n(n1)C(C(F)(F)F)CC(c1ccco1)N2 (centres undefined)	2.0	2.0%	3.0	i	1.05	1.05
Cc1nc2nc[nH]n2c(=O)c1CCC(C)C	13.0	7.0%	8.0	i	1.11	1.02
O=c1cc(-c2ccco2)nc(-c2cccs2)o1	6.0	3.0%	2.0	i	1.1	1.08
COc1cccc2cc(-c3cn4cccc(C)c4n3)c(=O)oc12	0.0	0.0%	0.0	i	1.69	1.08
Cc1cc2nc(-c3ccc(SCC(=O)N4CCOCC4)nc3)[nH]c2cc1C	3.0	5.0%	7.0	/	2.18*	1.15
CC(=O)C1=C(O)C(=O)N(Cc2ccco2)C1c1ccc2c(c1)OCO2 (centres undefined)	11.0	4.0%	5.0	i	1.01	1.02
Cc1ccnc(NC(=O)c2cc(S(=O)(=O)N3CCCCC3)ccc2Cl)c1	0.0	6.0%	3.0	i	1.53	1.03
COc1ccc(S(=O)(=O)N2CCCC(C(=O)NCc3ccccn3)C2)cc1Cl (centres undefined)	1.0	5.0%	11.0	i	1.06	1.03
Cc1nc2c(C(=O)NCc3ccco3)cnn2c(C)c1Cc1ccc(F)cc1Cl	7.0	6.0%	0.0	i	3.11*	1.02
CCOC(=O)N1CCN(C(=O)c2cc(-c3ccc(OCC)cc3)nc3ccccc23)CC1	11.0	6.0%	0.0	/	5.22*	1.07
SMILES	PMK inhibit	NADH coupling	MK inhibit	DPM-DC inhibit	Fluor 339 460	A340 absorber
Cc1cc2oc(C(=O)NC3CCS(=O)(=O)C3)c(C)c2cc1C (centres undefined)	1.0	3.0%	5.0	i	1.09	1
Cc1cccn2c(=O)c3cc(C(=O)NCC4CCCO4)c(=N)n(Cc4cccnc4)c3nc12 (centres undefined)	6.0	8.0%	9.0	/	3.72*	1
COC(=O)C1=C(C)NC(C)=C(C(=O)OC)C1c1cc2ccc(C)cc2[nH]c1=O	6.0	8.0%	5.0	i	2.25*	1.08
CC1CN(C(=O)c2cc3c(=O)n4ccccc4nc3s2)CC(C)O1 (centres undefined)	18.0	9.0%	0.0	/	4.87*	1.12
CCOc1cc(-c2nnc(-c3ccco3)o2)cc(OCC)c1OCC	2.0	9.0%	4.0	i	2*	1.03
Cc1c(S(=O)(=O)Nc2cccc(Cl)c2)c(=O)n(C)c(=O)n1C	0.0	18.0%	55.0*	i	0.99	1.07
CSc1ccccc1NC(=O)c1cc(-c2cccs2)on1	11.0	5.0%	3.0	i	2.28*	0.99
COC(=O)CCn1nnc(-c2cccs2)n1	0.0	1.0%	3.0	i	1.05	0.97
CCN1c2ccccc2-c2nc3ccccc3n2C1c1cccnc1 (centres undefined)	7.0	6.0%	5.0	/	3.75*	1.03
CCCCNC(=O)CSc1nc2ccc(N3CCOCC3)cc2c(=O)n1CCc1ccccc1	10.0	10.0%	10.0	i	2.34*	1.01
Cc1ccc(C2c3sc(=O)[nH]c3SC3C(=O)NC(=O)C32)cc1 (centres undefined)	3.0	2.0%	6.0	i	1.01	1.01
COC(=O)C(C)Sc1nnc2n(-c3cccc(C)c3)c(=O)c3c4c(sc3n12)CCCC4 (centres undefined)	1.0	1.0%	3.0	i	1.03	1
CCOC(=O)c1[nH]c2ccc(OCC)cc2c1NC(=O)CN1CCN(c2ccccn2)CC1	15.0	8.0%	1.0	/	3.93*	1.07
O=C(C1CCN(c2ccc(N3CCOCC3)nn2)CC1)N1CCN(c2ccc(F)cc2)CC1	14.0	8.0%	2.0	/	4.85*	1.03
COc1cccc(C2=CC(c3ccccc3)n3ncnc3N2)c1 (centres undefined)	10.0	6.0%	1.0	i	1.59	1.06
CCN(CC)CCNc1nc2ccccc2n1C	0.0	1.0%	4.0	i	1.11	1.03
COc1cccc(-n2nnnc2SCC(=O)c2cc(OC)ccc2OC)c1	1.0	7.0%	5.0	i	2.37*	1.04
CC1(C)Cc2[nH]c(=O)c(C#N)cc2CS1	7.0	15.0%	12.0	i	1.33	1.1
Cc1nn(-c2ccccc2)c2c1C(O)n1c(nc3ccccc31)S2 (centres undefined)	10.0	6.0%	+	i	1.03	1
Cc1cc(NC(=O)c2cc3nc(C4CC4)cc(C(F)(F)F)n3n2)no1	2.0	1.0%	2.0	i	1.3	1.07
COc1ccc2oc(=O)c(-c3nnc(NCc4ccco4)s3)cc2c1	1.0	0.0%	0.0	i	1.86	1.04
COc1ccc(C2Nc3ccccc3C(=O)N2Cc2ccco2)cc1COc1ccc(NC(C)=O)cc1 (centres undefined)	1.0	1.0%	0.0	/	3.8*	1.08
O=C(c1ccc(N2CCOCC2)nc1)N1CCOCC1	7.0	2.0%	0.0	i	1.1	1.02
